From PubChem
This is one part of a sample in which hits are shown more often than they occur.
miR122_inh – miR-122 suppressors via Renilla sensor increase, primary screen, cell-based, Huh7 psiCHECK-miR122, Renilla luciferase, single point | 340,000 tested, 0.14% active | activation, % at 12.5 µM | 48 h;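 active = mean activation of 30% or more, with every replicate also reaching 30%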;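 note: 0% = median of neutral control wells and 100% = median of positive control wells; higher luciferase signal means stronger suppression of miR-122 activity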
* hit, by the source's call.

SMILES miR122_inh
COc1cccc(-c2cnc3c(c2)C(=O)N([C@H](C)CO)C[C@@H](C)[C@@H](CN(C)Cc2cccnc2)O3)c1 2
COc1ccc(NC(=O)N2CCCCN3[C@@H](CO)[C@H](c4ccc(C#CCC(C)C)cc4)[C@@H]3C2)cc1 33*
COc1ccccc1-c1ccc2c(c1)O[C@@H](CN(C)S(=O)(=O)c1ccc(C)cc1)[C@H](C)CN([C@H](C)CO)S2(=O)=O 0
C[C@H](CO)N1C[C@H](C)[C@H](CN(C)Cc2ccc(C(=O)O)cc2)Oc2ncc(-c3ccc(F)cc3)cc2C1=O -22
COc1cccc(NC(=O)N(C)C[C@H]2Oc3cc(C#Cc4ccncc4)ccc3S(=O)(=O)N([C@@H](C)CO)C[C@@H]2C)c1 -39
C[C@@H]1CN([C@@H](C)CO)C(=O)c2cc(C#Cc3ccccn3)cnc2O[C@@H]1CN(C)CC1CCOCC1 2
Cc1ccccc1NC(=O)Nc1ccc2c(c1)C(=O)N(C)[C@@H]1CC[C@H](CC(=O)NCC3CC3)O[C@@H]1CO2 47*
C[C@H]1CN([C@@H](C)CO)S(=O)(=O)c2ccc(C3=CCCCC3)cc2O[C@@H]1CN(C)C(=O)CC1CC1 -23
C[C@H]1CN([C@@H](C)CO)C(=O)c2cccc(NC(=O)c3ccncc3)c2O[C@@H]1CN(C)Cc1ccc(C(F)(F)F)cc1 -108
COc1cccc(C#Cc2ccc3c(c2)O[C@H](CN(C)C(C)=O)[C@@H](C)CN([C@@H](C)CO)S3(=O)=O)c1 -29
CCCN1C[C@@H](C)[C@@H](OC)CN(C)C(=O)c2ccc(NS(C)(=O)=O)cc2OC[C@H]1C 4
C[C@H](CO)N1C[C@H](C)[C@H](CN(C)C(=O)Nc2ccc3c(c2)OCO3)Oc2ncc(-c3ccccc3)cc2C1=O 1
C[C@@H]1CN([C@H](C)CO)C(=O)c2cc(-c3cccnc3)cnc2O[C@H]1CN(C)C(=O)Nc1ccc(F)cc1 6
C[C@H]1CN([C@@H](C)CO)S(=O)(=O)c2ccc(C#CCC3CCCC3)cc2O[C@H]1CN(C)C(=O)CC1CC1 2
CO[C@@H]1CN(C)C(=O)c2cc(NS(=O)(=O)c3ccccc3)ccc2OC[C@H](C)N(C)C[C@H]1C 1
CCCC(=O)Nc1ccc2c(c1)C(=O)N(C)C[C@H](OC)[C@H](C)CN(CCC)[C@@H](C)CO2 1
C[C@H]1CN([C@@H](C)CO)C(=O)c2cc(-c3ccccc3F)cnc2O[C@H]1CN(C)C(=O)NC1CCCCC1 -13
C/C=C/c1ccc2c(c1)O[C@H](CN(C)C(=O)CC1CC1)[C@@H](C)CN([C@@H](C)CO)S2(=O)=O -4
CCCNC(=O)NC[C@@H]1[C@@H](c2ccc(C3=CCCC3)cc2)[C@H](CO)N1C(=O)CC -343
CNC[C@H]1Oc2cc(C#Cc3cccc(OC)c3)ccc2S(=O)(=O)N([C@H](C)CO)C[C@@H]1C 3
C[C@@H]1CN([C@H](C)CO)C(=O)Cc2cc(NC(=O)Nc3cccc4ccccc34)ccc2O[C@@H]1CN(C)C(=O)Nc1cccc2ccccc12 -99
COc1ccc(OC)c(S(=O)(=O)Nc2ccc(C(C)=O)cc2)c1 -100
C[C@@H]1CN([C@H](C)CO)C(=O)c2cc(NC(=O)Cc3cn(C)c4ccccc34)ccc2O[C@@H]1CN(C)S(=O)(=O)c1ccc(Cl)cc1 -101
C/C=C/c1ccc2c(c1)O[C@H](CN(C)C(=O)Nc1ccc(OC)cc1)[C@H](C)CN([C@@H](C)CO)S2(=O)=O 6
CCN(C[C@@H]1[C@@H](c2ccccc2)[C@@H](CO)N1C(=O)COC)S(C)(=O)=O -92
SMILES miR122_inh
C[C@H](CO)N1C[C@H](C)[C@@H](CN(C)CC2CCCCC2)Oc2c(NC(=O)C3CC3)cccc2C1=O -114
CO[C@H]1CN(C)C(=O)c2ccc(NS(=O)(=O)c3ccc(C)cc3)cc2OC[C@@H](C)N(C)C[C@@H]1C 1
C[C@@H]1CN([C@H](C)CO)C(=O)c2cccc(NC(=O)c3cnccn3)c2O[C@@H]1CN(C)C(=O)Nc1cccc2ccccc12 -95
Cc1cc(C(C)(C)C)cc(S(=O)(=O)NCCc2ccncc2)c1C 44*
C[C@@H]1CN([C@H](C)CO)S(=O)(=O)c2ccc(-c3cccnc3)cc2O[C@H]1CN(C)Cc1ccccn1 4
Cc1cc(C(=O)Nc2cccc(O)c2)co1 36*
C[C@H](CO)N1C[C@H](C)[C@H](CN(C)C(=O)C2CC2)Oc2cc(C#CC3CC3)ccc2S1(=O)=O -25
COCC(=O)N1[C@H](CO)[C@H]2c3ccccc3N(C(=O)C3CC3)C[C@H]21 42*
C[C@@H]1CN([C@H](C)CO)S(=O)(=O)c2ccc(C3=CCCCC3)cc2O[C@H]1CN(C)S(C)(=O)=O 6
CCCNC(=O)C[C@@H]1CC[C@@H]2[C@@H](COc3ccc(NC(=O)Nc4ccccc4F)cc3C(=O)N2C)O1 50*
